# Source: PubChem (The Scripps Research Institute Molecular Screening Center)
# A selection: hits, their analogues and other compounds. The true share with any hit is near 3.5%.
# FBW7 act: human FBW7 E3 ligase activation, primary screen; Q969H0; normalized activity (activation), % at 26.1 µM; AlphaScreen FBW7–phospho-cyclin E peptide binding, activator screen; AID 1259310; 0.13% of 650,000 active; in the data active = normalized activity above about 1.9%;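 note: purified mutant Fbw7 with reduced substrate affinity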
# GPR151 activ: activates the human receptor GPR151. Q8TDV0. PathHunter beta-arrestin GPR151 cells, luminescence. activation, % at 11.2 µM. 1% of 650,000 active; in the data active = activation above about 4.9%;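 note: 0% = median of compound wells and 100% = cells with positive control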
# MITF primary: human MITF inhibition, primary screen; O75030; AlphaScreen MITF homodimerization, bead proximity signal; inhibition, % at 2.6 µM; 0.91% of 650,000 active; AID 1259374; in the data active = inhibition above about 50%;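 note: 0% = vehicle wells with protein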
# Target sequence (O75030 whole entry, looked up): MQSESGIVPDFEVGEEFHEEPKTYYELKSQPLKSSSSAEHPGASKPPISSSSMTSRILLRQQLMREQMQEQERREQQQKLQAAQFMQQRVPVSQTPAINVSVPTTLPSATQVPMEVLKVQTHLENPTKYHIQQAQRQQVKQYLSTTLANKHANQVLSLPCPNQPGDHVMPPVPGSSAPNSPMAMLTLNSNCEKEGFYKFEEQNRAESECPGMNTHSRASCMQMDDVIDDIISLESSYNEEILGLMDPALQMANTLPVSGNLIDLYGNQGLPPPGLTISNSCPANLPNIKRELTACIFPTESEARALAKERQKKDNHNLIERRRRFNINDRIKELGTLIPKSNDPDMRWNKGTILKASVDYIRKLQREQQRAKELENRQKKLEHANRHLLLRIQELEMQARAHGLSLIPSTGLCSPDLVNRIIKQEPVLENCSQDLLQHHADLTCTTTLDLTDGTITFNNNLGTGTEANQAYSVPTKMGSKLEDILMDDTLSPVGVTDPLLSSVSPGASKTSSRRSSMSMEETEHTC
# TEAD-YAP block: TEAD-YAP interaction inhibition; AID 1259422; 1.4% of 640,000 active; inhibition, % at 9.12 µM; HEK-TIYL cells, TEAD-Gal4/YAP UAS-luciferase luminescence; in the data active = inhibition above about 32%;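 note: 0% = median of test compound wells and 100% = reference inhibitor wells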
# * = called active by the depositor.
SMILES,FBW7 act,GPR151 activ,MITF primary,TEAD-YAP block
CCN1/C(=C/c2scc(-c3ccccc3)[n+]2C)C=Cc2cc(C)ccc21,-1,4,9,80*
CCCOc1ccc(C2NC(=O)NC(C)=C2C(=O)OC2CCCC2)cc1 (stereo not given),0,-1,-8,56*
COC(=O)c1cc([N+](=O)[O-])c2nc3ccccn3c2c1,0,0,14,-7
O=C(Nc1cccc2ccccc12)N[C@H]1C[C@H]2C(=O)N[C@@H](Cc3ccccc3)C(=O)N2C1,0,0,-18,-6
COc1ccc(/C=C(/C#N)c2nc(C3CC3)cs2)cc1OC,1,1,3,-35
COc1ccc(C2C3=C(Nc4[nH]c(=O)[nH]c(=O)c42)c2ccccc2C3=O)cc1 (stereo not given),0,-2,21,56*
COc1ccc(CN2CCC(C(=O)NCCc3ccccc3)CC2)cc1,0,1,36,0
Oc1c(C(Nc2ccccn2)c2ccc(OC3CCCC3)cc2)ccc2cccnc12 (stereo not given),0,0,-1,29
Cc1ccnc(NC(c2ccsc2)c2ccc3cccnc3c2O)c1 (stereo not given),0,0,62*,89*
Cc1c(C(=O)NC2(c3ccc(F)cc3)CCCC2)cnn1C,0,2,12,-1
Cc1cccc(S(=O)(=O)NCCNc2cc(N(C)C)nc(C)n2)c1,0,2,-11,6
CCOC(=O)CN(Cc1ccccc1)c1ccnc(Nc2ccc(-n3nc(C)nc3C)cc2)n1,0,1,0,53*
CN1CCN(Cc2cc(Cl)c3cccnc3c2O)CC1,-1,0,79*,54*
COc1cc(N2CCOCC2)ccc1Nc1cc(Nc2ccccc2C(=O)N(C)C)c(C(F)(F)F)cn1,0,0,27,-1
O=C(Nc1sc2c(c1C(=O)O)CCCCC2)c1cccs1,0,-8,0,42*
Cc1ccc(C(=O)Nc2ccc(S(=O)(=O)N3CCCCC3c3cccnc3)cc2)cc1 (stereo not given),0,-1,-17,12
N/C(=N\N=C/c1ccc(O)cc1)c1ccccn1,-1,-7,29,93*
COc1ccc(NC(=O)Cn2c(-n3nc(C)cc3C)nc(C)cc2=O)cc1,-1,-1,0,-11
CCOC(=O)c1c(C)oc2ccc(NS(=O)(=O)c3ccc(OC)cc3)cc12,0,4,4,42*
CNc1c2ccccc2nc2ccccc12,0,0,-14,71*
O=C1CCCN1CCCNc1nc(-c2ccc(N3CCOCC3)nc2)nc2c1ncn2-c1ccccc1,0,1,5,48*
COc1cc(-c2nnc(SCCCCOc3ccccc3)o2)cc(OC)c1OC,0,-1,-16,-6
COc1ccc(C=O)cc1COc1ccccc1F,2.1*,0,-4,0
Cc1ncc(CO)c(/C=N/NC(=O)c2cc(O)c(O)c(O)c2)c1O,0,1,99*,-7
Cc1ccc2oc3nn(-c4ccccc4)c(=O)c-3cc2c1,1,-1,9,53*
SMILES,FBW7 act,GPR151 activ,MITF primary,TEAD-YAP block
Cc1ccc(S(=O)(=O)/N=C2/SCCN2CC(=O)c2ccccc2)cc1,0,1,17,-1
CCC(C(=O)O)N1C(=O)/C(=C\c2ccc(C)o2)SC1=S (stereo not given),0,-1,62*,0
CCCCNC(=O)c1ccccc1NS(=O)(=O)c1ccc(OC)c(C)c1,0,0,0,8
COc1cc(Nc2nc(-c3ccc(C(N)=O)cc3)nc3c2ncn3C(C)C)cc(OC)c1OC,0,1,16,41*
Cc1ccnc(NC(=S)NC(=O)c2cccc(Br)c2)c1,0,0,-5,33*
C(=N\c1nc2c(s1)CCCC2)/N1CCCC1,0,-6,14,-55
O=C(COc1ccc(C(F)(F)F)cc1[N+](=O)[O-])Nc1ccc(Cl)cc1,0,0,-2,-14
CSc1nc2sccn2c(=O)c1C(=O)NCC(F)(F)F,0,-1,20,4
COCCNCCCCOc1c(C)cccc1C(C)(C)C,0,0,26,-6
CCc1ccc2oc(-c3cc(N)ccc3O)nc2c1,1,-4,2,38*
CC(C)(C)c1ccc(C(=O)On2c(-c3ccc(C(C)(C)C)cc3)nc3ccccc3c2=O)cc1,-1,-1,-4,38*
O=c1c2ccccc2[nH]c2ccc([N+](=O)[O-])cc12,0,0,5,6
Cc1ccc2nc(C)c(C(=O)NC(C)C)n2c1,1.9*,-1,22,2
CCOc1cc(/C=N/NC(=O)c2cc(O)c(O)c(O)c2)ccc1O,0,1,82*,-4
Cc1c(C(=O)NC2=NCCS2)oc2ccccc12,0,-6,-25,38*
Cc1cc(/C=C2\Sc3ccccc3N2C)cc(C)[n+]1N(C)C,0,0,3,78*
Clc1ccccc1N1CCN(Cc2ccc(Br)o2)CC1,1,0,40,3
NC(=O)c1ccc(NC(=O)CN2CCc3ccccc3C2)cc1,0,0,3,-6
Oc1c(C(Nc2nccs2)c2ccccn2)ccc2cccnc12 (stereo not given),0,1,43,76*
COc1ccc(CNS(=O)(=O)c2ccc(F)c(C(=O)Nc3cc(Cl)ccc3OC)c2)cc1,1,1,11,10
COc1ccc(N2C(=O)/C(=C\c3ccc([N+](=O)[O-])s3)C(=O)NC2=S)cc1,0,-1,59*,-4
C/C(=N\Nc1cccc(C(F)(F)F)c1)C1CC1,3.4*,1,40,-8
O=C(/C=C/c1cccc([N+](=O)[O-])c1)/C=C/c1ccco1,0,1,7,-1
O=C(Nc1nc2ccc(-c3cn[nH]c3)cc2s1)C1COc2ccc(F)cc2C1 (stereo not given),1,-1,14,48*
CCN(CC)CCCNCC(=O)Nc1nc(C)cs1,0,-5,15,95*
SMILES,FBW7 act,GPR151 activ,MITF primary,TEAD-YAP block
CC(C)CC(C(=O)O)N1C(=O)/C(=C\c2ccco2)SC1=S (stereo not given),-1,0,58*,-1
Cc1ccc(N2C(=O)/C(=C/c3ccc(N4CCOCC4)o3)C(=O)N(C)C2=S)cc1,0,0,9,-8
O=C(Cc1ccccc1)Nn1c(SCC(=O)c2ccc(F)cc2)nc2ccccc2c1=O,0,-1,-7,-8
COc1ccc(Nc2nnc(SCc3nc4ccsc4c(=O)[nH]3)s2)cc1,0,2,9,-5
c1cc(-n2cnc3c(NC4CC4)nc(NCCN4CCOCC4)nc32)cs1,0,1,14,41*
Oc1c(C(Nc2nccs2)c2ccc(F)cc2)ccc2cccnc12 (stereo not given),-2,-1,22,43*
N#Cc1cnc(SCC(=O)Nc2sc3c(c2C(N)=O)CCCC3)nc1N,0,0,13,4
C#CCOc1ccc(/C=C2\C(=O)NC(=O)N(c3ccc(O)cc3)C2=O)cc1OCC,0,1,1,8
CC(C)CCNC(=O)c1ccc[nH]c1=S,0,-2,1,-13
O=C(Nc1nc2ccc(NC(=O)C34CC5CC(CC(C5)C3)C4)cc2s1)C1CCCCC1,0,-2,21,53*
